# PubChem BioAssay AID1445 (SRMLSC, 2008)
# Out of some 220,000 compounds screened, about 910 (0.41%) were called active. For the sample, actives were picked, then their nearest neighbours and some compounds at random. Entries with a potency or affinity are not part of this list. A number with no mark means an inactive call.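 The calls were made as follows: active = primary inhibition above the hit cutoff, then over 50% inhibition at one or more dose response concentrations (cut at about 23% in these data, passing the limit was not always enough); inconclusive = conflicting primary data, or primary hits not chosen for dose response; inactive = low primary inhibition, or under 50% at every dose.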
# Target: Aminopeptidase N (Plasmodium falciparum (isolate 3D7)) (UniProt O96935)
# Test: malaria alanyl aminopeptidase activity blockers – biochemical, fluorogenic H-Leu-NHMec substrate, 1536-well (AID 1445);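 also: plate controls were DMSO full reaction for no effect and no enzyme background for full effect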
# Conditions: recombinant M1AAP, H-Leu-NHMec fluorogenic kinetic assay; at 30 µM, active compounds read high unless noted
# Chain of Aminopeptidase N (Plasmodium falciparum (isolate 3D7)) (O96935 whole entry, looked up): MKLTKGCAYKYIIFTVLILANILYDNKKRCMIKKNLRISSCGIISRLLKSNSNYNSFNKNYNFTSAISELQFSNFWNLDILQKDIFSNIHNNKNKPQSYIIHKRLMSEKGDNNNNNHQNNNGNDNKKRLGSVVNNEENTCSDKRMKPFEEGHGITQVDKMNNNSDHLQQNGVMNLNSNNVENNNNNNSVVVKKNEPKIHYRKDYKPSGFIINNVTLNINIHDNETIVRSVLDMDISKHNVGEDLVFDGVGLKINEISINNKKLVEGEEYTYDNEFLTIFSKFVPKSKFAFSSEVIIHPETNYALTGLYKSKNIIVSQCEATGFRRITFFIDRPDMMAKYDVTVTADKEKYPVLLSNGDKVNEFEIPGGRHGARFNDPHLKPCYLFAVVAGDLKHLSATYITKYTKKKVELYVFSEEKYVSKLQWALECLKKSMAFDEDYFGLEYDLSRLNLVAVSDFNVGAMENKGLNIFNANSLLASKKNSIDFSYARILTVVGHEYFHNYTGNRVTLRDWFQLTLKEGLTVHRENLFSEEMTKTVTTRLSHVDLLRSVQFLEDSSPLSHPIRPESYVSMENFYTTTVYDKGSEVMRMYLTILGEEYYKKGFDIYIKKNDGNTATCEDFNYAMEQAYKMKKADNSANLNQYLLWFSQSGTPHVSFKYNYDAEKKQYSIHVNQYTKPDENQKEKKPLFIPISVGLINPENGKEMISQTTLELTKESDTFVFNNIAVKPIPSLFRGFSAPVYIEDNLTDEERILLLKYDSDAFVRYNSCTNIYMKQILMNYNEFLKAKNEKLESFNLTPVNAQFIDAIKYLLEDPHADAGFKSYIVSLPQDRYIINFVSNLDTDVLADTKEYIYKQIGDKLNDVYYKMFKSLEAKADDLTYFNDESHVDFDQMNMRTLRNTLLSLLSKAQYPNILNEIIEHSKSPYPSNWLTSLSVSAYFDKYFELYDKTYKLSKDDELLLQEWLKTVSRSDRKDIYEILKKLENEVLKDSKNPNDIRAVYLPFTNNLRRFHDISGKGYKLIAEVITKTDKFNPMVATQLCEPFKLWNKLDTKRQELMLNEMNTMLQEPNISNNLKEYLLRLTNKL
row,SMILES,inhibition
1,COc1ccccc1C(=O)Oc1cc(N)n(S(=O)(=O)c2ccccc2)n1,11.1%
2,CC(C)CNc1nc(S(=O)(=O)c2ccccc2)c(Cl)s1,-9.9%
3,Cc1[nH]c(=O)c(C#N)c(C)c1Cc1ccc(Cl)cc1Cl,4.22%
4,CCOc1cc(/C=C2/SC(=O)N(CC(=O)N3CCc4ccccc4C3)C2=O)ccc1OCC(=O)O,12.8%
5,N#C/C(=C(/O)c1ccc([N+](=O)[O-])cc1)c1nc2ccccc2[nH]1,6.69%
6,CCCCCCC(=O)N/N=C(\C)Cc1ccccc1,-0.14%
7,CCOC(=O)c1sc2nc3c(SCC(=O)O)cc(C(=O)c4ccccc4O)cn3c(=O)c2c1C,9.02%
8,CC(C)(C)NC(=O)CN(C(=O)CS(=O)CC(=O)Nc1ccc(F)cc1)c1ccc(Cl)cc1 (stereo not given),3.41%
9,CC(C)c1ccc(S(=O)(=O)N2CCN(C(=O)c3ccco3)CC2)cc1,0.71%
10,Cc1cc2cc(C(c3nnnn3Cc3ccco3)N3CCc4ccccc43)c(=O)[nH]c2cc1C (stereo not given),21.9%
11,Cc1cccc(C)c1OCc1nc2ccccc2c(=O)n1/N=C/c1c[nH]c2ccccc12,5.57%
12,Cc1ccccc1CSc1nn2c(=O)c(C)nnc2s1,1.72%
13,Cn1cccc1/C=C1\SC(=S)N(NC(=O)c2ccccc2Cl)C1=O,17.9%
14,O=C(Nc1nnc(SCc2ccccc2)s1)c1cccs1,-2.48%
15,Cc1ccc2[nH]c(=O)c(CNC(C)C)cc2c1,11.4%
16,COC(=O)CNC(=O)C(C)NC(=O)OCc1ccccc1 (stereo not given),3.83%
17,Cc1onc(-c2ccccc2Cl)c1C(=O)Nc1ccc(-c2cn3cccnc3n2)cc1,3.1%
18,CC(=O)c1ccc(OC(C)C)c(CSc2nc(O)cc(=O)[nH]2)c1,36.7%
19,COc1cccc(/C=N/n2c(-c3cccs3)n[nH]c2=S)c1,4.5%
20,Nc1nonc1C(=O)N/N=C/c1ccc(-c2cccc(C(=O)O)c2)o1,16.9%

row,SMILES,inhibition
1,O=C(Nc1cccc(C(F)(F)F)c1)c1ccc2nc(-c3ccco3)c(-c3ccco3)nc2c1,23.9% (active)
2,O=c1[nH]c2ccc(NS(=O)(=O)c3ccc(Cl)cc3)cc2[nH]1,7.26%
3,CCOc1ccccc1N(C(=O)Nc1ccc(Cl)cc1)C1=NCCS1,-3.04%
4,CCCCCOC(=O)C1C2C=CC3(CN(c4ccccc4C)C(=O)C13)O2 (stereo not given),5.27%
5,COc1ccc(/C=C/C(=O)c2ccc(Cl)s2)cc1O,9.54%
6,Cc1ccc(C(=O)Nc2ccccc2C(=O)N2CCCCCC2)cc1,4.87%
7,CCCn1cc(S(=O)(=O)CC(=O)N2CCc3ccccc32)c2ccccc21,-2.1%
8,Cc1oc(C)c2c(=O)ccc3c(c12)OC(N)=C(C#N)C3c1ccccc1 (stereo not given),12.5%
9,Cc1nc2c(C)cccn2c1/C(O)=C1\C(=O)C(=O)N(CCN(C)C)C1c1ccccc1 (stereo not given),-2.63%
10,COc1cc(/C=C2\SC(=Nc3ccccc3)N(CCc3c[nH]c4ccccc34)C2=O)ccc1OC(C)C(=O)O (stereo not given),16.3%
11,Cc1ccc(C(=O)Oc2cc(N)n(S(=O)(=O)c3ccc(C)cc3)n2)cc1,-3.58%
12,CCN=C1SC(CC(=O)NCCc2ccc(OC)c(OC)c2)C(=O)N1CC (stereo not given),-3.87%
13,CC1(C)NC(=O)N(CCCCOc2ccccc2[N+](=O)[O-])C1=O,1.49%
14,CCn1c(C)cc(/C=C2\SC(=O)N(CC(=O)Nc3ccc(C)c(C)c3)C2=O)c1C,2.14%
15,CC(C)CCNC(=O)CNC(=S)N(Cc1ccccc1)Cc1cccnc1,-3.15%
16,Cc1nc(NC2=NCN(CCCN3CCOCC3)CN2)nc2c(C)cccc12,29.4% (active)
17,O=C(CNC(=O)c1ccncc1)N/N=C/c1ccc(Br)cc1,7.31%
18,O=C(NCc1cccs1)C1CCN(S(=O)(=O)c2cccc3cccnc23)CC1,45.9% (active)
19,CC(C)OC(=O)CSc1ncnc2c1cnn2Cc1ccccc1,0.69%
20,O=C(CN1CCN(c2ccccc2)CC1)Nc1nnc(-c2ccccc2)s1,-5.83%

row,SMILES,inhibition
1,CN(C)CCCNc1oc(-c2ccccc2)nc1C#N,5.83%
2,O=[N+]([O-])c1ccc(C[n+]2cc(-c3ccccc3)n3c2CCCCC3)cc1,-1.78%
3,CCN1C(=O)c2ccc(C(=O)NCc3ccccc3)cc2C1=O,1.2%
4,CCN(CC)Cc1c(O)c(Cl)cc2c(C)c(C)c(=O)oc12,23.6% (active)
5,O=C1OC(/C(=C\Nc2ccc(F)cc2F)[N+](=O)[O-])c2ccccc21 (stereo not given),8.86%
6,CCn1c(COc2cccc(OC)c2)nnc1SCC(=O)Nc1cccc(OC)c1,-3.8%
7,COc1ccc(S(=O)(=O)N2CCN(C)CC2)cc1Br,-2.63%
8,CCCC1=[N+](CC(=O)c2ccccc2)CCn2c(C)ccc21,8.08%
9,CCN(CC)C(C(=O)NC1CCCCC1)c1ccc(C)cc1 (stereo not given),-1.29%
10,Cc1ccccc1C(=O)NC1CCN(CC(=O)NCc2ccc(F)cc2)CC1,3.39%
11,O=C1c2ccccc2C(=O)N1Cc1ccco1,3.2%
12,CCOc1ccc(C2CC(=O)NC3=C2C(=O)CCC3)cc1Cl (stereo not given),1.99%
13,CC(C)c1ccc(C(N)=S)cc1,4.59%
14,O=S(=O)(Nc1cccc(S(=O)(=O)N2CCCCCC2)c1)c1ccccc1,-2%
15,CCOc1cc(C(=O)N(C)Cc2cc3ccccc3[nH]c2=O)cc(OCC)c1OCC,4.4%
16,CN(C)CCCN1C(=O)c2oc3ccccc3c(=O)c2C1c1cccs1 (stereo not given),10.7%
17,CC1CCC(NC(=O)C2CCN(S(=O)(=O)c3ccc4nc5c(c(C(=O)O)c4c3)CC(C)CC5)CC2)CC1 (stereo not given),7.59%
18,O=C(CSc1ncc(C(F)(F)F)cc1Cl)NCC1CCCO1 (stereo not given),0.4%
19,Cc1nn(-c2cc(N3CCCC3)ccc2[N+](=O)[O-])c(=O)c2ccccc12,8.6%
20,O=C(NCc1cccnc1)C(=O)NCC(c1ccco1)N1CCOCC1 (stereo not given),11.1%
